Data on 35 compounds can be found in PubChem BioAssay (NCI).

Structures are written as SMILES. About 83,000 compounds went through this panel and 20% of them were active in at least one assay; those are over-represented in the sample as a whole.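 Growth was measured after 48 h exposure to one concentration of compound in 96-well plates. Values under 10 count as active.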 Calls of active or inactive are those of the source.

The assay relates to NCI-H522 lung. The assay is described as follows: NCI-60 one-dose screen, 48 h (100 = growth as untreated, 0 = no growth, -100 = all killed). The conditions noted are these: 10 µM unless noted.
Turning to `COc1cc(Cn2ncc3ccc(NC(=O)c4cc5ccccc5oc4=N)cc32)cc(OC)c1OC`, the growth was 20.3% (inactive).

Regarding `N=C1C(c2nc(-c3ccc(Br)cc3)cs2)=C(O)CN1Cc1cccnc1`, the growth is 68.4% (inactive).

In the case of `COc1ccc(/C=C/c2c(C(=O)/C=C/c3cccs3)c(C)nc3ccccc23)cc1`, the growth is 62.6% (inactive).

On to `N#C/C(=C\c1ccc(Br)cc1)n1nnc2cc(F)c(F)cc21`, for which the growth was 19.9% (inactive).

Turning to `C[C@@H]1N=C(c2ccc3ccccc3n2)Nc2nc3ccccn3c2C1=O`, the growth was 102% (inactive).

`CCCCc1ccc(Nc2ccc(Nc3ccc(CCCC)cc3S(=O)(=O)O)c3c2C(=O)c2ccccc2C3=O)c(S(=O)(=O)O)c1`: the growth was 65% (inactive).

As for `COc1ccc(OC)c2c1[nH]c(=O)c1c3ncccc3cn21`, the growth was 29.7% (inactive).

Turning to `COc1ccc(NC(=O)CSc2nc(C)c(C(C)=O)n2-c2ccc(Cl)cc2)cc1`, the growth was 78.1% (inactive).

In the case of `COc1cccc(-c2nn(-c3ccccc3)cc2-c2ccnc(NCCNC(=O)Nc3cccc(C(F)(F)F)c3)c2)c1`, the growth was -17.9% (active).

`O=C(NCCCNc1cc(-c2cn(-c3ccccc3)nc2-c2cccc(O)c2)ccn1)c1ccccc1`: the growth is 7.01% (active).

For the compound `Cc1cc(NCc2cc(Nc3ccnc4cc(Cl)ccc34)ccc2F)nc(N2CCCC2)n1`, the growth is -40.3% (active).

As for `Oc1ccc(CN2CCC(N3CCOCC3)CC2)c2cccnc12`, the growth is -14.9% (active).

In the case of `CCN(CC)c1nc(SCC(=O)Nc2nc3ccc(C)cc3s2)nc(-c2ccccc2)c1C#N`, the growth is 82.5% (inactive).

Take `Clc1cccc(Cl)c1C(Nc1nc2ccccc2s1)Nc1nc2ccccc2s1`: the growth was 90.8% (inactive).

`C[C@H]1[C@H]2[C@H]3CC[C@@H]4[C@@]5(C)C/C(=C/c6cccnc6)C(=O)C(C)(C)[C@@H]5CC[C@@]4(C)[C@]3(C)CC[C@]23CO[C@]1(C)[C@@H](C(=O)/C=C\c1cccnc1)C3`: the growth was -34.4% (active).

`O=c1ccn2nc3ccccc3c2[nH]1`: the growth was 91.9% (inactive).

`COc1ccccc1NC(=O)N/C(N)=N/c1nc2ccccc2s1`: the growth is 4.23% (active).

`COc1c(CCC[P+](c2ccccc2)(c2ccccc2)c2ccccc2)cc2c(c1OC)OCO2`: the growth was -11.8% (active).

`COc1ccc(C(=O)Nn2c(NCC(=O)N3c4ccccc4Sc4ccccc43)nnc2-c2ccc(O)cc2)cc1`: the growth was 92.2% (inactive).

Take `COc1ccc(-c2nc3c(c(=O)n2C(C)=O)C(c2ccc(Cl)cc2)c2sc4c(Cl)cccc4c2O3)cc1` (stereo not given): the growth is -45.6% (active).

On to `Cc1nc2c(c(N3CCCc4ccccc43)n1)CCC2`, for which the growth was -18.6% (active).

Consider `CC1=C([Se]CC(OC(=O)CC[Se]c2ccccc2)C(=O)NCCCCCC(=O)OCc2ccccc2)C(=O)c2ccccc2C1=O` (stereo not given), for which the growth is 52.7% (inactive).

`Cc1cc(NCCCCNc2ccnc3cc(Cl)ccc23)nc(Nc2ccc(C(=O)N3CCCC3)cc2)n1`: the growth is 26.5% (inactive).

With `Cc1ccc(N(C(=O)CCc2c[nH]c3ccccc23)[C@H](C(=O)Nc2ccc(Cl)cc2)c2cccc([N+](=O)[O-])c2)cc1`, the growth was 64.2% (inactive).

Regarding `O=c1[nH]c2ccccc2n1C1CCN(CCOc2ccccc2)CC1`, the growth is 76.3% (inactive).

As to `c1ccc2c(c1)nc(CN1CCOCC1)n1cc(N3CCCC3)nc21`, the growth was 106% (inactive).

Take `CC/C=C1/C(=O)C=C[C@@H]1C/C=C\CCCC(=O)O`: the growth is 24% (inactive).

Consider `COC(=O)[C@]12CC[C@@H](C)[C@H](C)[C@@H]1C1=CC[C@@H]3[C@@]4(C)C(C=O)=C[C@@](C)(COS(C)(=O)=O)C4[C@H](O)C[C@@]3(C)[C@]1(C)CC2` (stereo not given in full), for which the growth was -82.6% (active).

For `CCCCCCCCn1ccc2cc(NC(=O)Cn3cc(CN4CCCC4)nn3)ccc21`, the growth was 52.3% (inactive).

As for `CCCCCCCOc1c(OC)cc(C2CC(=O)Nc3c2c(C)nn3-c2nc3ccccc3[nH]2)cc1OC` (stereo not given), the growth was -40.7% (active).

As for `COc1cc(-c2nc(N3CCN(C)CC3)c3ccccc3n2)cc(OC)c1OC`, the growth is 8.58% (active).

As to `CCC(CO)Nc1nc2ccc(Cl)cc2c2ccccc12` (stereo not given), the growth was 58.6% (inactive).

Take `NS(=O)(=O)c1ccc(-n2nc(C(=O)N/N=C\c3ccc(F)cc3)cc2-c2ccc(Cl)cc2)cc1`: the growth was 78.4% (inactive).

`O=S(=O)(NCCCNc1cc(-c2c(-c3cccc(O)c3)nc3sccn23)ccn1)c1cccc(Cl)c1`: the growth is 44.1% (inactive).

For the compound `CC(=O)n1c(-c2ccc(Cl)cc2)nc2c(c1=O)C(c1ccc(Cl)cc1)c1sc3c(Cl)cccc3c1O2` (stereo not given), the growth was -32.9% (active).
